# Measurements taken from the supplement of paper PMC10849652.
# Targets with a hit are over-represented here; the source holds about 7,900 in all. About 0.6% of all pairs of compound and target were hits. Values without a mark were called inactive.
# Assays:
# Experiment in all cases: log2 fold change, soluble protein after heating vs DMSO (PISA); higher = thermal stabilisation; K562 cells, 10 uM, 30 min; active = over 0.2 and 3.5 SD of the protein, either way, in both replicates (recomputed)
# YAE1 = YAE1 (UniProt Q9NRH1)
# Outline: (§1)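 K562 cells at 2×10^6 cells/mL were exposed to 10 μM compound for 30 min, then aliquots were heated for 3 min across 48°C-58°C, pooled, and extracted in PBS containing 0.5% NP-40 at 4°C. The supernatant after 21,000xg for 90 min was taken as soluble protein and measured by TMTpro 16plex LC-MS/MS with channel sums equalised. Thermal stability is reported relative to control samples, with values from duplicates. Fold changes are given on a log2 scale.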
# YBX1 = YBX1 (UniProt P67809)
# YBX1, sequence (P67809 whole entry, looked up): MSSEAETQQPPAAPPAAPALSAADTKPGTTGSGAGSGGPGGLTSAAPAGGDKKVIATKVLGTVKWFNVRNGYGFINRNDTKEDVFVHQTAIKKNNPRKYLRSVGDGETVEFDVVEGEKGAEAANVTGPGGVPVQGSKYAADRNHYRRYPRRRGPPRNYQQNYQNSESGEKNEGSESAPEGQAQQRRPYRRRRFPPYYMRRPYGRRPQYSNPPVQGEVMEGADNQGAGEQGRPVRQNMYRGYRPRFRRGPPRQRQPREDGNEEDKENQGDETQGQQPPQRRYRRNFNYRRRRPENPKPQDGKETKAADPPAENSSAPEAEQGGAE
# Outline: as §1
# YES1 = YES1 (UniProt P07947)
# YES1, sequence (P07947 whole entry, looked up): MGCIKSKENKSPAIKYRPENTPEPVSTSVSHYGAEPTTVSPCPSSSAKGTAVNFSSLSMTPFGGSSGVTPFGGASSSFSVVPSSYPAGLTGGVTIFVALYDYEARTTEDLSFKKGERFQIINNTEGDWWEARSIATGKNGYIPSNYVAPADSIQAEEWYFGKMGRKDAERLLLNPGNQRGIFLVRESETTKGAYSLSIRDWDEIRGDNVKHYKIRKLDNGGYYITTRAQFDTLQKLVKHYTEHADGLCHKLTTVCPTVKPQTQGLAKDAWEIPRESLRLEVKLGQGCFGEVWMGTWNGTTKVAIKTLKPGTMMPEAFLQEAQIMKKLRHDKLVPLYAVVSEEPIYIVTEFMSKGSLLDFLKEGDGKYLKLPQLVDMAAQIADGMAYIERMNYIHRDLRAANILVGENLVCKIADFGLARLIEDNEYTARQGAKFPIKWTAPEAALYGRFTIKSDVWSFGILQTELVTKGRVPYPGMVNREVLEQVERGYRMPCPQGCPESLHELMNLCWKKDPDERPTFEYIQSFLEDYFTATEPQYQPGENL
# Outline: as §1
# YIPF4 = YIPF4 (UniProt Q9BSR8)
# YIPF4, sequence (Q9BSR8 whole entry, looked up): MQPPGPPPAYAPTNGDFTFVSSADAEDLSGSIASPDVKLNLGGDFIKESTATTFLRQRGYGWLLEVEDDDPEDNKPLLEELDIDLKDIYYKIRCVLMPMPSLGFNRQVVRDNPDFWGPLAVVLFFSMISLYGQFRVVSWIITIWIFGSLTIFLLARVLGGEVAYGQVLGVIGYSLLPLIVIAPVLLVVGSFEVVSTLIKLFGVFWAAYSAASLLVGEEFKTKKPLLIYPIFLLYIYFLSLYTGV
# Outline: as §1
# YIPF5 isoform 3 = YIPF5 isoform 3 (UniProt Q969M3)
# YIPF5 isoform 3, sequence (Q969M3 whole entry, looked up, canonical isoform): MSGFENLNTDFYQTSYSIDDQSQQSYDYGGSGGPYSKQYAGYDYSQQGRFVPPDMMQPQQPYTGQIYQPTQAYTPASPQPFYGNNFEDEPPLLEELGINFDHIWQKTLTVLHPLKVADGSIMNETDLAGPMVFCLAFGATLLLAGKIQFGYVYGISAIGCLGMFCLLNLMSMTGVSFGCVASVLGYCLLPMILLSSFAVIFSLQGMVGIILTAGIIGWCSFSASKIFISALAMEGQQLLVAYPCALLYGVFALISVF
# Outline: as §1
# YIPF6 = YIPF6 (UniProt Q96EC8)
# YIPF6, sequence (Q96EC8 whole entry, looked up): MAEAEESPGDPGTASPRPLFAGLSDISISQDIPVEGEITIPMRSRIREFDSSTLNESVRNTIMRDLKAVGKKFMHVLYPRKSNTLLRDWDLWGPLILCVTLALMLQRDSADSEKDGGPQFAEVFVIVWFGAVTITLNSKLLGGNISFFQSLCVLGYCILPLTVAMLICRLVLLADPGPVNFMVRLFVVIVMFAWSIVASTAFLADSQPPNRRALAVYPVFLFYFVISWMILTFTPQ
# Outline: as §1
# YLPM1 = YLPM1 (UniProt P49750)
# Outline: as §1
# YOD1 = YOD1 (UniProt Q5VVQ6)
# Outline: as §1
# YPEL5 = YPEL5 (UniProt P62699)
# YPEL5, sequence (P62699 whole entry, looked up): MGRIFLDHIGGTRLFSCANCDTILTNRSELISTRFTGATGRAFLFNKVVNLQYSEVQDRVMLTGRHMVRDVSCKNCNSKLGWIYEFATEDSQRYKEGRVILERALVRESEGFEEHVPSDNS
# Outline: as §1
# YWHAB = YWHAB (UniProt P31946)
# Outline: as §1
# YWHAQ = YWHAQ (UniProt P27348)
# Outline: as §1
# YWHAZ [1] = biological target: YWHAZ (UniProt E7ESK7)
# Outline: as §1
# YWHAZ [2] = biological target: YWHAZ (UniProt P63104)
# YWHAZ (UniProt P63104), sequence (P63104 whole entry, looked up): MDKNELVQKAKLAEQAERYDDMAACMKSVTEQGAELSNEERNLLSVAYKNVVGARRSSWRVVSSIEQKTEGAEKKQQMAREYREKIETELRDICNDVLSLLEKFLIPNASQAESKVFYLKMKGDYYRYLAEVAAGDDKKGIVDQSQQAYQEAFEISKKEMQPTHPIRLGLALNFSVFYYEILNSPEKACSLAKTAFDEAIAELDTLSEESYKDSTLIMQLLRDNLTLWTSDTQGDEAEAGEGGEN
# Outline: as §1
# YY1 = YY1 (UniProt P25490)
# YY1, sequence (P25490 whole entry, looked up): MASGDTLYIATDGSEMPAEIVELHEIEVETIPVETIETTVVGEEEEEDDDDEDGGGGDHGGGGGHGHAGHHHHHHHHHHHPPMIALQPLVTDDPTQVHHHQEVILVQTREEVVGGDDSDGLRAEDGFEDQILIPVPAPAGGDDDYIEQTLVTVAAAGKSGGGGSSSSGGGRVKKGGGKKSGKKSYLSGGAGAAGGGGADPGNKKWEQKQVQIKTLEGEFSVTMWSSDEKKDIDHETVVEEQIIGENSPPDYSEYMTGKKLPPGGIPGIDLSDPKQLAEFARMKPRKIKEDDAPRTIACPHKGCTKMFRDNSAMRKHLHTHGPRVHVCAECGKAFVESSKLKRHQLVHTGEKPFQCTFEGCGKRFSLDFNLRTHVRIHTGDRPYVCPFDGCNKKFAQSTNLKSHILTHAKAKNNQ
# Outline: as §1
# ZADH2 = ZADH2 (UniProt Q8N4Q0)
# Outline: as §1
# ZBTB43 = ZBTB43 (UniProt O43298)
# ZBTB43, sequence (O43298 whole entry, looked up): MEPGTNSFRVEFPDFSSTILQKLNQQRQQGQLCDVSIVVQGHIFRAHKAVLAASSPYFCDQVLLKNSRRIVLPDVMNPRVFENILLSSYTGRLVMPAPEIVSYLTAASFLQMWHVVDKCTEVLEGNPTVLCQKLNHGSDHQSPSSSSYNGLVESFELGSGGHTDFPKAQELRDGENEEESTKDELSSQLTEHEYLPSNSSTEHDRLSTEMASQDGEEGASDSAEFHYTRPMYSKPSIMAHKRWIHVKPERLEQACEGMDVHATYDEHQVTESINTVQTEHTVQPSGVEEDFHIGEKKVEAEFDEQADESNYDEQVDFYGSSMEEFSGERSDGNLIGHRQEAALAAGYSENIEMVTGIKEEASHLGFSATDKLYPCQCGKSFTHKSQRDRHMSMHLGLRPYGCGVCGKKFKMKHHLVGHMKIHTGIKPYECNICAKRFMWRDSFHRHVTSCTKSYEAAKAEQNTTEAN
# Outline: as §1
# ZC3H18 = ZC3H18 (UniProt Q86VM9)
# ZC3H18, sequence (Q86VM9 whole entry, looked up): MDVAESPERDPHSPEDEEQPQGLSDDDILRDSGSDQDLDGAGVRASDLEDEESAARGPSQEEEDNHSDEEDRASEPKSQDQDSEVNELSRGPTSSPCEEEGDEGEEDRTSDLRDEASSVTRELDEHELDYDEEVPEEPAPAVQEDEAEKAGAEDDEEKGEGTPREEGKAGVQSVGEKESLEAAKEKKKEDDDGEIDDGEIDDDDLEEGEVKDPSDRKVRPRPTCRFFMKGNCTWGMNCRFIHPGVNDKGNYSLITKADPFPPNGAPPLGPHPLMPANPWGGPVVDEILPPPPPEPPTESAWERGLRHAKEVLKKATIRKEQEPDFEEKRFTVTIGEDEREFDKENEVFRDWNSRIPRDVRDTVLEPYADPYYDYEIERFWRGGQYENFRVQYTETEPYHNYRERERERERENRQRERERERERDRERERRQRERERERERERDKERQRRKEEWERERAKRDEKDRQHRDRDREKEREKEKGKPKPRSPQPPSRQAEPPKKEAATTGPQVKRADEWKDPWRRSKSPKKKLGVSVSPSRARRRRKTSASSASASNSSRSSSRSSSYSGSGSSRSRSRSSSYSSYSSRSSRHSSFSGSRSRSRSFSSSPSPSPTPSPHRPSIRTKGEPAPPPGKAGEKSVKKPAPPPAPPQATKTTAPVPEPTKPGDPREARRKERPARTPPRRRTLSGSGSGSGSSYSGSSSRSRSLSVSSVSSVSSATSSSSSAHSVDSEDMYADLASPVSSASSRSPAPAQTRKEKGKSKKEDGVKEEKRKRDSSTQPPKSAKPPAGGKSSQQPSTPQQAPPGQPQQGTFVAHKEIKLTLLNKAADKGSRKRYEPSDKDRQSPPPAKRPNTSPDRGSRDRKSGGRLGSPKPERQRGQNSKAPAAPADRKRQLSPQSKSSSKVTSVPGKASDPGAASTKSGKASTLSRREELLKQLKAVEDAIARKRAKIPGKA
# Outline: as §1
# ZBTB21 = ZBTB21 (UniProt Q9ULJ3)
# ZBTB21, sequence (Q9ULJ3 whole entry, looked up): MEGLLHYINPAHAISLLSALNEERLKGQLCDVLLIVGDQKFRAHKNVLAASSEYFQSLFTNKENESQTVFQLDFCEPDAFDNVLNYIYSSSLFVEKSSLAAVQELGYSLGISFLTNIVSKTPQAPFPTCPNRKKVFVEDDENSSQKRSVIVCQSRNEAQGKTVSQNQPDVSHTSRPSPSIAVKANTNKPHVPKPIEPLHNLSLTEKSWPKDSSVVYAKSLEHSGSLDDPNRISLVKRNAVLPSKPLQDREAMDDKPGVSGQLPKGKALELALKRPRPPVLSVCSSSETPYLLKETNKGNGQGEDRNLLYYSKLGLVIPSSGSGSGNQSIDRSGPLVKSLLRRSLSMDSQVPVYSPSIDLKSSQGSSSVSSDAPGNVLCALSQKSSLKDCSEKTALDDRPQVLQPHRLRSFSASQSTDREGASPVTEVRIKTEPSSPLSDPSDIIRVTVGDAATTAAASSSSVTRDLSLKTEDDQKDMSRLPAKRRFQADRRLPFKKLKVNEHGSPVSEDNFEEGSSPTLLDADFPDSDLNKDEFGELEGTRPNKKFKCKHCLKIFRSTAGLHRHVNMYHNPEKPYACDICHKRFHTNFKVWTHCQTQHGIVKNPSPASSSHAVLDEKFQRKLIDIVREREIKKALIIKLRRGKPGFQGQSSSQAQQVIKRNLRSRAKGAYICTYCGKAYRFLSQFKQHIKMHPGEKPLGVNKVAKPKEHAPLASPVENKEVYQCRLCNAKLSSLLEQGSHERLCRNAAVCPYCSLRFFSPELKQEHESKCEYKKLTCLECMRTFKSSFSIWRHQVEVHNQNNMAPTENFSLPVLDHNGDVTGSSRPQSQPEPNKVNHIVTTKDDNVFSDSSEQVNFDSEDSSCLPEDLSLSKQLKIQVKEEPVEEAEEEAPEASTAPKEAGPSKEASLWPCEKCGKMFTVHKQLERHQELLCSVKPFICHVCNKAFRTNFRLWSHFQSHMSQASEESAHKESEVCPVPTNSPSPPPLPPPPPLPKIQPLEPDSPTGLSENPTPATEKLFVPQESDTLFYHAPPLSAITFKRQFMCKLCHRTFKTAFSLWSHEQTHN
# Outline: as §1
# ZBTB17 isoform 2 = ZBTB17 isoform 2 (UniProt Q13105)
# Outline: as §1
SMILES,log2 fold change (YAE1),log2 fold change (YBX1),log2 fold change (YES1),log2 fold change (YIPF4),log2 fold change (YIPF5 isoform 3),log2 fold change (YIPF6),log2 fold change (YLPM1),log2 fold change (YOD1),log2 fold change (YPEL5),log2 fold change (YWHAB),log2 fold change (YWHAQ),log2 fold change (YWHAZ [1]),log2 fold change (YWHAZ [2]),log2 fold change (YY1),log2 fold change (ZADH2),log2 fold change (ZBTB43),log2 fold change (ZC3H18),log2 fold change (ZBTB21),log2 fold change (ZBTB17 isoform 2)
CNCc1ccc(-c2[nH]c3cc(F)cc4c3c2CCNC4=O)cc1 [rucaparib],-0.078,0.253,0.169,-0.028,0,0.055,-0.07,-0.041,0.002,-0.078,-0.016,-0.057,-0.041,-0.05,-0.071,-0.272,0.029,,
CN1CC[C@H](c2c(O)cc(O)c3c(=O)cc(-c4ccccc4Cl)oc23)[C@H](O)C1 [alvocidib],0.249 (active),0.295,-0.029,0.027,0.003,0.022,0,-0.088,-0.234,-0.06,-0.192,-0.003,-0.056,-0.099,-0.05,0.008,-0.217,-0.067,
Cn1cc(-c2ccc3c(c2)CCN3C(=O)Cc2cccc(C(F)(F)F)c2)c2c(N)ncnc21,-0.095,-0.199,-0.284,0.03,-0.014,-0.035,0.077,0.023,-0.077,0.005,0.124,0.102,0.052,0.004,0.04,0.023,-0.03,0.122,
C#Cc1cccc(Nc2ncnc3cc(OCCOC)c(OCCOC)cc23)c1 [erlotinib],0.055,-0.173,-0.145,0.004,0.011,-0.017,0.084,0.064,0.049,0.011,-0.07,,0.011,-0.019,0.005,0.081,-0.066,0.235,-0.048
CC(C)(C)Cn1c(N)nc2ccc(-c3[nH]c(C(C)(C)C)nc3-c3ccc(F)cc3)nc21 [ralimetinib],0.023,0.082,-0.09,-0.099,-0.292,-0.045,0.043,-0.001,-0.111,-0.063,0.237,-0.031,0.145,0.002,0.169,0.012,0.03,0.121,
COc1cc2nc(-c3cc(F)ccc3O)nc(N[C@@H]3CNC[C@H]3C(C)(C)O)c2cc1OC,0.125,-0.054,-0.052,-0.094,0.13,0.043,0.1,0.018,0.096,-0.062,-0.148,0.028,-0.163,-0.268 (active),0.045,,-0.066,0.022,
Cc1nc(Nc2ncc(C(=O)Nc3c(C)cccc3Cl)s2)cc(N2CCN(CCO)CC2)n1 [dasatinib],0.152,0.167,-0.737 (active),0.021,0.055,0.256,-0.062,-0.115,-0.004,0.006,-0.149,-0.094,-0.044,-0.001,0.035,-0.034,0.038,-0.005,
CNc1nc(-c2ccc3c(N)n[nH]c3c2)cc(N2C[C@@H](C(=O)NC3CCCCC3)CC[C@H]2C)n1,-0.092,0.044,-0.037,-0.082,-0.115,-0.039,0.006,0.011,-0.06,-0.015,0.179,-0.097,0.031,-0.08,-0.011,-0.014,-0.136,-0.111,
Cc1ccc(C(=O)N(CCCN)[C@@H](c2nc3cc(Cl)ccc3c(=O)n2Cc2ccccc2)C(C)C)cc1 [ispinesib],0.063,-0.093,-0.097,-0.024,0.08,0.02,0.034,-0.042,-0.039,0.053,0.241,-0.11,0.149,-0.147,-0.107,0.164,0.039,-0.09,
Cn1cncc1[C@@](N)(c1ccc(Cl)cc1)c1ccc2c(c1)c(-c1cccc(Cl)c1)cc(=O)n2C [tipifarnib],-0.008,0.242,-0.001,0.31 (active),-0.059,-0.035,-0.048,-0.048,0.125,0.059,-0.112,0.127,-0.123,0.009,-0.053,,0.111,-0.02,
CNC(=O)c1ccccc1Nc1nc(Nc2ccc(N3CCOCC3)cc2OC)ncc1Cl,-0.002,0.01,-0.623 (active),0.062,0.088,-0.006,-0.006,0.011,0.08,0.019,0.049,,-0.013,-0.046,-0.051,-0.007,-0.01,-0.012,-0.041
CC[C@@H]1C(=O)N(C)c2cnc(Nc3ccc(C(=O)NC4CCN(C)CC4)cc3OC)nc2N1C1CCCC1,-0.022,0.262,0.129,0.022,0.088,-0.001,-0.016,-0.099,0.024,-0.055,-0.141,0.1,-0.083,-0.149,0.153,-0.061,-0.008,,
c1cn2cc(-c3ccc4cn[nH]c4c3)nc(Nc3ccc(N4CCOCC4)cc3)c2n1 [entospletinib],-0.07,0.162,-0.219,-0.015,-0.161,-0.046,-0.105,-0.013,0.009,0.009,-0.017,0.161,0.006,0.022,0.053,0.137,0.097,,
Fc1ccc(Cl)cc1-c1nc(Nc2ccncc2)c2nccnc2n1,0.007,-0.273,-0.179,-0.014,0.024,0.138,0.057,0.021,-0.028,0.048,0.146,0.099,0.081,0.073,-0.011,-0.194,-0.134,-0.022,
CC[C@H](C)[C@H](NC(=O)[C@H]([C@@H](C)CC)N(C)C(C)=O)C(=O)N[C@H](C(=O)N[C@@H](CC(C)C)C(=O)[C@@]1(C)CO1)[C@@H](C)O [epoxomicin],0.118,-0.191,0.009,-0.005,0.023,0.013,0.059,0.051,-0.052,0.018,0.111,-0.075,0.041,-0.003,0.077,-0.054,-0.059,-0.168,
